In PubChem BioAssay (NCATS):
Inconclusive results are not listed. The source made the active and inactive calls. Unless noted, the call rests on the fitted dose curve; in most records, active means well fitted curve in the direction sought with a large enough effect; inconclusive means small, poorly fitted or top-dose-only effect, or another doubt; inactive means no such curve, though single readings can be large; an effect the other way counts as inactive or inconclusive.

Tests used:
[1] = molecular target: Cytochrome P450 1A2 (Homo sapiens) (UniProt P05177); test: p450-cyp1a2 (AID 410; calls by dose curve; further: potency means the concentration at half of the fitted maximal effect;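 on activity change, negative = inhibition: -100% = full effect of reference inhibitor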)
Sequence of Cytochrome P450 1A2 (Homo sapiens) (P05177 whole entry, looked up): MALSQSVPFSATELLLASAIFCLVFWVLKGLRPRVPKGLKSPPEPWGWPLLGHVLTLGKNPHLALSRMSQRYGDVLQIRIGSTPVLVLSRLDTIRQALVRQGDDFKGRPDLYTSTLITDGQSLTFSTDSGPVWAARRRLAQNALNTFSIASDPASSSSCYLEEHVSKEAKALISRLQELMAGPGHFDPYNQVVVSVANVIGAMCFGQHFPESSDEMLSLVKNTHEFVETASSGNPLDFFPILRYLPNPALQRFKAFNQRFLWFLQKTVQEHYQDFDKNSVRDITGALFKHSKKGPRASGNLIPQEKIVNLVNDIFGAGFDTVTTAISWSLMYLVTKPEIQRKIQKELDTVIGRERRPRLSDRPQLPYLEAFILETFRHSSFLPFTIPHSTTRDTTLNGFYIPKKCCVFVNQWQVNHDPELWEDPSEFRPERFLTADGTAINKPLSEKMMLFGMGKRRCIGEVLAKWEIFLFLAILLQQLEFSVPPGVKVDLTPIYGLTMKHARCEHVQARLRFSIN
How it was run: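 O-Demethylation of luciferin 6' methyl ether by human CYP1A2 is monitored as luciferase luminescence. Substrate sits at Km (100uM); enzyme is 20nM. Values are scaled to 57 uM furafylline as maximal inhibition.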

[2] = molecular target: Cytochrome P450 3A4 (Homo sapiens) (UniProt P08684); test: qHTS Assay for Inhibitors and Substrates of Cytochrome P450 3A4 (AID 884); further: on the % scale 0 is the no-effect control and ±100 the full control effect; nearly all actives have a fitted effect of over 50% in size
Sequence of Cytochrome P450 3A4 (Homo sapiens) (P08684 whole entry, looked up): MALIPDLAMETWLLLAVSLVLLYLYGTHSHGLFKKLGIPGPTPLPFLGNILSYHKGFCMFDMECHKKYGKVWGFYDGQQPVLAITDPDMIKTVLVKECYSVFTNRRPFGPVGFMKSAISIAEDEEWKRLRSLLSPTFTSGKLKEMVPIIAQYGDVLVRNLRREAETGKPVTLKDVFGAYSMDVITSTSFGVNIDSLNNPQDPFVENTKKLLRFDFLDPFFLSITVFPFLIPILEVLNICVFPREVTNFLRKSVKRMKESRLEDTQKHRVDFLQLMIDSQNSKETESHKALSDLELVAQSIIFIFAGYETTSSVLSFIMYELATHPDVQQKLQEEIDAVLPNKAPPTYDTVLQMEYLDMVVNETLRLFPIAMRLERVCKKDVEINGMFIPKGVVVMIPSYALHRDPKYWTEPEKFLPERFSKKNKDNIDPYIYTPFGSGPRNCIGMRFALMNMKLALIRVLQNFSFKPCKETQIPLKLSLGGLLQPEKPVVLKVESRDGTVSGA
How it was run: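 Luminescent readout of luciferin produced by CYP3A4 (20 nM) dealkylation of Luciferin-PPXE, 25 uM (its KM). NADPH-driven reaction ran 60 min at RT after 10 min compound preincubation; data scaled to 57 uM ketoconazole as 100% inhibition.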

[3] = NFAT Signaling Pathway (AID 444; active means well fitted curve in either direction with a large enough effect, not every such curve was filed as active;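 further: carbachol stimulus at about its EC50 of 1 µM final; on the % scale 0 is the no-effect control and ±100 the full control effect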); details: Jurkat NFAT-bla M1, carbachol, beta-lactamase ratio, 5 h; at 17.2 µM (top of the series) unless noted
How it was run: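 Jurkat cells carrying an NFAT-driven β-lactamase reporter and co-transfected muscarinic M1 receptor were treated with compound plus carbachol (1 uM final, an EC50 level) for 5 h at 37 °C. CCF4 loading followed for 1 h at RT; 460/530 nm ratio gave %activity.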

[4] = molecular target: 3',5'-cyclic-AMP phosphodiesterase 4B (Homo sapiens) (UniProt Q07343); test: qHTS Assay for Inhibitors of PDE-IV (AID 607; active means well fitted activation curve with a large enough effect in the main read-out, with a control signal flat, not every such curve was filed as active; further: % of control where 0% means no effect)
Sequence of 3',5'-cyclic-AMP phosphodiesterase 4B (Homo sapiens) (Q07343 whole entry, looked up): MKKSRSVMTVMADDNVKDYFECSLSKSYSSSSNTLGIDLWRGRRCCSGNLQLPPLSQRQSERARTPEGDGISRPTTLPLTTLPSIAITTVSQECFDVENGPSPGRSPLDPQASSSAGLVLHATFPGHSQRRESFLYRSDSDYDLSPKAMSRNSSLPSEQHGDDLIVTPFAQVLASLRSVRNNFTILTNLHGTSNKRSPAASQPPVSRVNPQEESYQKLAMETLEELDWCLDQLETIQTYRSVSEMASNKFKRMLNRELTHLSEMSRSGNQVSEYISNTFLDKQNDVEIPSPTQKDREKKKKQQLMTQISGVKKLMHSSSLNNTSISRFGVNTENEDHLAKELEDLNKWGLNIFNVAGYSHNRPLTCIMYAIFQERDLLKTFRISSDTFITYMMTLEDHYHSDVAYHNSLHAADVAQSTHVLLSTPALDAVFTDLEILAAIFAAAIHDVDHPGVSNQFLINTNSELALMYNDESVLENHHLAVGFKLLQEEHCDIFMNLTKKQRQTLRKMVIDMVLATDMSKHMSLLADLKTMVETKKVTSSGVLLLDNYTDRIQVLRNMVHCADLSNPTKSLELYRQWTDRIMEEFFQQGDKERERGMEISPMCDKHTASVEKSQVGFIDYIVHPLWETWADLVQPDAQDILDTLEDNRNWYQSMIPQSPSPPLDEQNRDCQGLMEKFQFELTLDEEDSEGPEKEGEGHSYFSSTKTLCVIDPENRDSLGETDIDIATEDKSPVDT
How it was run: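 HEK293 ACTOne cells with CNG channel (1000/well), endogenous PDE4; membrane potential dye, compounds up to 22.9 uM final. Fluorescence Ex 535/Em 590; RO 20-1724 (100 uM final) as reference.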

[5] = molecular target: Cytochrome P450 2D6 (Homo sapiens) (UniProt P10635); test: qHTS Assay for Inhibitors and Substrates of Cytochrome P450 2D6 (AID 891); further: nearly all actives have a fitted effect of over 60% in size; further: potency means the concentration at half of the fitted maximal effect;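 on activity change, negative = inhibition: luciferin methyl ether substrate demethylated by CYP2D6 with NADPH regeneration; on the % scale 0 is the no-effect control and ±100 the full control effect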
Sequence of Cytochrome P450 2D6 (Homo sapiens) (P10635 whole entry, looked up): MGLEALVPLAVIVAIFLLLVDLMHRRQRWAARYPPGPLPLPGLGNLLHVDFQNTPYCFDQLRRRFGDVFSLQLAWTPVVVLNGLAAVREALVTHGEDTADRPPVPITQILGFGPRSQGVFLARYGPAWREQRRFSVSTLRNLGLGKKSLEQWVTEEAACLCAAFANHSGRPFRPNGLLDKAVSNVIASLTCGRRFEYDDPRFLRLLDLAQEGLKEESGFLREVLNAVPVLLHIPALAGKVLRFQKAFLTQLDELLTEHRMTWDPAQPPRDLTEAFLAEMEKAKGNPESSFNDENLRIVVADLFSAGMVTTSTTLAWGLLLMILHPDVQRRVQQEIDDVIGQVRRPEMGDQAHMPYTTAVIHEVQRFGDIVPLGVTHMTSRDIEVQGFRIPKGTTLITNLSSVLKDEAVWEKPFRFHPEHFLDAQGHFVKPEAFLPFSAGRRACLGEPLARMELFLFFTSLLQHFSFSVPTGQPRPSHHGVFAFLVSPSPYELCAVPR
How it was run: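 Luminescent read-out of luciferin formed by 5 nM human CYP2D6 demethylating 30 uM Luciferin-ME EGE (Km level) over 60 min at room temperature after NADPH regeneration addition. Data normalized to full inhibition by 1.43 uM quinidine.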

[6] = molecular target: Cytochrome P450 3A4 (Homo sapiens) (UniProt P08684); test: qHTS Assay for Activators of Cytochrome P450 3A4 (AID 885); further: nearly all actives have a fitted effect of over 65% in size
How it was run: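 Human CYP3A4 dealkylates Luciferin-PPXE to luciferin, which luciferase detection converts to light. Substrate was at its KM (25uM), buffer 200mM KPO4, reaction 60 min at RT.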

[7] = S16 Schwann cell viability assay (CellTiter-Glo assay) (AID 624031);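 further: native untransfected S16 rat Schwann cells; plate controls were DMSO-treated cells for no effect and cell-free wells for full effect; nearly all actives have a fitted effect of over 70% in size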
How it was run: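 Counter-screen for cytotoxicity: parental S16 rat Schwann cells lacking the PMP22 reporters, treated 24 h with compound, viability from cellular ATP by CellTiter-Glo luminescence, normalized to DMSO (0%) and no-cell wells.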

[8] = S16 Schwann cell PMP22 intronic element beta-lactamase assay (AID 624044; calls by dose curve;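 further: 0% = DMSO and -100% = potassium clavulanate positive control; nearly all actives have a fitted effect of over 15% in size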)
How it was run: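 Beta-lactamase reporter under a PMP22 intronic regulatory element in stable S16 rat Schwann cells; 24 h compound exposure. 460 nm blue signal normalized between DMSO (0%) and potassium clavulanate, with 535 nm FRET tracking viability; curves classed by r2 and response.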

[9] = system: CP260; test: qHTS profiling for inhibitors of Plasmodium falciparum proliferation (AID 504749); further: nearly all actives have a fitted effect of over 60% in size; further: potency means the concentration at half of the fitted maximal effect; details: P. falciparum in erythrocytes, SYBR Green DNA, 72 h; series mostly up to 12.8 µM
How it was run: (§1)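 Quantitative HTS: compounds pinned into medium, infected erythrocytes added (0.3% parasitemia, 2.5% hematocrit), 72 h culture at 37 C under 5% CO2. Saponin/Triton lysis with SYBR Green I, overnight RT, then fluorescence read.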

[10] = system: CP265; test: as above; details: P. falciparum in erythrocytes, SYBR Green DNA, 72 h; series mostly up to 12.8 µM
How it was run: as §1

[11] = system: CP335; test: as above; details: P. falciparum in erythrocytes, SYBR Green DNA, 72 h; series mostly up to 12.8 µM
How it was run: as §1

[12] = system: DIV14; test: as above; details: P. falciparum in erythrocytes, SYBR Green DNA, 72 h; series mostly up to 12.8 µM
How it was run: as §1

[13] = system: W2; test: as above; details: P. falciparum in erythrocytes, SYBR Green DNA, 72 h; series mostly up to 12.8 µM
How it was run: as §1

[14] = Stat Signaling Pathway (AID 446; active means well fitted curve in either direction with a large enough effect, not every such curve was filed as active;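 further: ME-180 cervical cancer cells given 40 pM IL-6 alongside compound; SIE-controlled beta-lactamase reporter measured as 460/530 nm FRET emission ratio; on the % scale 0 is the no-effect control and ±100 the full control effect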)
How it was run: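 Normalization used AC90 stimulation (300 pM IL-6) and AC90 inhibition (125 nM pan-JAK inhibitor at 40 pM IL-6). The underlying signal is SIE-driven beta-lactamase in ME-180 cells after 5 h IL-6 exposure with compound.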

[15] = AP1 Signaling Pathway (AID 357; active means well fitted curve in either direction with a large enough effect, not every such curve was filed as active;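 further: ME-180 reporter cells stimulated with EGF at its EC50 level; on the % scale 0 is the no-effect control and ±100 the full control effect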)
How it was run: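 A ratiometric CCF4 readout (405 nm excitation; 460 and 530 nm emission) quantified AP-1-driven beta-lactamase in ME-180 cells after 5 h with compound and EC50 EGF; AC50 values were derived for activators and inhibitors.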

[16] = S16 Schwann cell PMP22 intronic element firefly luciferase assay (AID 624032);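 further: plate controls were DMSO for no effect and PTC124 positive control mean for full effect; nearly all actives have a fitted effect of over 30% in size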
How it was run: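 Rat S16 Schwann cells stably carrying a PMP22 intronic element-driven Fluc reporter were seeded overnight, then exposed to compounds for 24 h at 37 °C. Luminescence was normalized to PTC124 (positive control) and DMSO (0% activity).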

[17] = system: CP203; test: qHTS profiling for inhibitors of Plasmodium falciparum proliferation (AID 504749); further: nearly all actives have a fitted effect of over 60% in size; further: potency means the concentration at half of the fitted maximal effect; details: P. falciparum in erythrocytes, SYBR Green DNA, 72 h; series mostly up to 12.8 µM
How it was run: as §1

[18] = system: DFO2036; test: as above; details: P. falciparum in erythrocytes, SYBR Green DNA, 72 h; series mostly up to 12.8 µM
How it was run: as §1

[19] = Confirmation and Secondary Assay for Modulators of Hemoglobin Beta Chain Splicing at IVS2 654 locus (AID 910);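 further: per-well total GFP intensity by laser scanning cytometry after 2-day treatment; % of control where 0% means no effect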
How it was run: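 HeLa cells stably carrying EGFP interrupted by mutant beta-globin IVS2-654 intron (CMV-driven) were treated with compound for 2 days at 37C; corrected splicing was scored as total peak GFP intensity per well (488 nm excitation, 500-520 nm emission).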

[20] = Confirmation and Secondary Assay for Modulators of Hemoglobin Beta Chain Splicing at IVS2 705 locus (AID 930);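 further: HeLa cells stably expressing the EGFP-705 splicing reporter; GFP fluorescence per well restored by corrected splicing of the IVS2-705 intron in EGFP; % of control where 0% means no effect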
How it was run: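 First, HeLa EGFP-705 cells are seeded at 500/well in Optimem with 2% FCS and left overnight. Next, compound or DMSO is added for 2 days. Finally wells are laser-scanned and total peak GFP intensity scored.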

CN1[C@H](CC(=O)c2ccccc2)CCC[C@H]1C[C@@H](O)c1ccccc1
inactive: Potency [2]
active: Potency [1] 31.6 µM

Nc1ncnc2c1ncn2[C@@H]1O[C@H](COP(=O)(O)O)[C@@H](O)[C@@H]1O
inactive: Potency [1] | activity change, negative = inhibition [3] -4.61% | outcome [4] | Potency [2] | Potency [5]

C=C(C)[C@H]1CC[C@]2(C(=O)O)CC[C@]3(C)[C@@H](CC[C@H]4[C@@]5(C)CC[C@@H](O)C(C)(C)[C@@H]5CC[C@@]43C)[C@H]12
inactive: Potency [1] | activity change, negative = inhibition [3] -3.55%

C=Cc1c(C)c2cc3nc(cc4[nH]c(cc5nc(cc1[nH]2)C(C)=C5CCC(=O)O)c(CCC(=O)OC)c4C)[C@@]1(C)C3=CC=C(C(=O)OC)[C@H]1C(=O)OC (tested in a mixture with another compound)
inactive: Potency [6] | outcome [7] | Potency [8]
active: Potency [1] 3.98 µM | Potency [9] 2.51 µM | Potency [10] 10 µM | Potency [11] 3.79 µM | Potency [12] 8.49 µM | Potency [13] 1.69 µM

CCN(CC)CCOC(=O)[C@@H](c1ccccc1)C1CCCCC1
inactive: outcome [14] | Potency [6]
active: Potency [1] 1.26 µM | Potency [5] 0.631 µM

CC(C)(C)NC(=O)[C@@H]1C[C@H]2CCCC[C@@H]2CN1C[C@H](O)[C@H](Cc1ccccc1)NC(=O)[C@@H](CC(N)=O)NC(=O)c1ccc2ccccc2n1
inactive: activity change, negative = inhibition [3] -14.7% | outcome [4]

CCN(CC)CCOC(=O)[C@@H](Cc1cccc2ccccc12)C[C@@H]1CCCO1
inactive: outcome [15] | outcome [4] | outcome [7] | Potency [16] | Potency [8] | Potency [17] | Potency [9] | Potency [10] | Potency [11] | Potency [18]
active: Potency [13] 2.28 µM

C[C@@H](Cc1cccc(C(F)(F)F)c1)NCCOC(=O)c1ccccc1
inactive: activity change, negative = inhibition [3] -24.1% | outcome [14]
active: Potency [1] 0.794 µM | Potency [5] 0.0158 µM

C=C(C)[C@H]1CC[C@]2(CO)CC[C@]3(C)[C@@H](CC[C@H]4[C@@]5(C)CC[C@@H](O)C(C)(C)[C@@H]5CC[C@@]43C)[C@H]12
inactive: Potency [1] | activity change, negative = inhibition [3] -4.45% | outcome [14] | outcome [4]

COc1cc2ccc(=O)oc2c(O)c1O
inactive: outcome [4] | Potency [5] | Potency [19] | Potency [20]
active: Potency [1] 12.6 µM

Nc1ncn([C@H]2O[C@@H](CO)[C@@H](O)[C@@H]2O)c(=O)n1
inactive: activity change, negative = inhibition [3] -16.5% | outcome [4]

CCC(=O)[C@@]1(C)[C@H](C)C[C@@H]2[C@@H]3CCC4=CC(=O)C=C[C@@]4(C)[C@H]3[C@H](O)C[C@]21C
active: Potency [13] 5.1 µM
inactive: Potency [1] | outcome [14] | outcome [4] | outcome [7] | Potency [16] | Potency [8] | Potency [17] | Potency [10] | Potency [18] | Potency [12]

CCO[C@H]1O[C@@H]([C@H](COCc2ccccc2)OCc2ccccc2)[C@@H](OCc2ccccc2)[C@H]1O
inactive: activity change, negative = inhibition [3] -29.7% | outcome [14] | outcome [7] | Potency [8] | Potency [17] | Potency [9] | Potency [10] | Potency [11] | Potency [18]
